Only some compounds are listed: those with a hit (about 14% of all), similar ones and a draw of the others.
MARV entry inh = blocks Marburg virus binding to or entry into cells | AID 540276 | 300,000 compounds, 1.8% hits | Marburg virus pseudotyped entry inhibition, cell reporter | Potency, µM (top dose mostly 37.8 µM), for inactives: top-dose activity change, negative = inhibition, most hits filed as inhibitors; calls by dose curve; tested in HEK293 cells; note: potency is the fitted concentration of half-maximal effect
Pf growth 48h = P. falciparum growth inhibition at 48 hours (one generation); AID 504832; 310,000 compounds, 5.9% hits; P. falciparum luciferase growth in erythrocytes, 48 h; Potency, µM (highest dose often 28.7 µM), for inactives: at the top dose activity change, negative = inhibition, usual class: inhibitors; note: potency is the fitted concentration of half-maximal effect
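Luminescence readout; reporter = integrated firefly luciferase in P. falciparum. RBC culture at 2% hematocrit, 0.1% parasitemia final, 37 C/5% CO2; decreased signal taken as growth inhibition.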
LASV entry inh = Lassa virus entry inhibition; Lassa virus pseudotype entry inhibition, cell reporter; Potency, µM (series often up to 37.9 µM), for the others: top-dose activity change, negative = inhibition, usual class: inhibitors; 300,000 compounds, 1.2% hits; calls by dose curve; tested in HEK293 cells; note: potency is the fitted concentration of half-maximal effect; nearly all actives have a fitted effect of over 50% in size
HCMV inh = inhibitors of human cytomegalovirus; activity change, negative = inhibition, % at 57.5 µM; HFF cells, HCMV-luciferase reporter, 72 h; stronger effect = lower value; 410,000 compounds, 4.5% hits; AID 1259415; in the data active = activity change below about -60%; inconclusive = no clear call, values can overlap the other calls; inactive = above about -39%
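Steps: HFFs plated, 16 h 37C; compounds added; HCMV-luciferase added to MOI 1 PFU/cell; 72 h 37C; OneGlo reagent, 5 min room temperature; luminescence read, normalized to controls.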
Pf growth 96h = P. falciparum growth inhibition at 96 hour, primary screen for plastid delayed-death inhibitors. P. falciparum luciferase reporter growth, 96 h. Potency, µM (top dose mostly 28.7 µM), for the others: at the top dose activity change, negative = inhibition, hits mostly inhibitors. 320,000 compounds, 6.9% hits. AID 504834; note: potency is the fitted concentration of half-maximal effect
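Two parasite generations (96 h, 37 C, 5% CO2) of compound exposure in infected erythrocytes (0.05% parasitemia, 2% hematocrit). Luciferase-reporter P. falciparum; decreased luminescence indicates inhibited growth, aimed at apicoplast-acting delayed death.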
HCV inh = blocks hepatitis C virus | 340,000 compounds, 3.4% hits | Huh7.5.1 HCVcc-Cre infection, luciferase reporter, 44 h | Potency, µM (series often up to 41.8 µM), for inactives: at the highest dose activity change, negative = inhibition, actives largely listed as inhibitors; note: potency is the fitted concentration of half-maximal effect
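After 44 h co-culture of compound, cells and HCVcc-Cre (~0.5 moi), substrate is added for 15 min at room temperature and luciferase measured over 15 sec. Cells were seeded at 1,000/well and pre-cultured 4 h.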
* hit, by the source's call; u = inconclusive; x = not tested or not shown; [ ] = dose if it differs, or a comment. Unless noted, calls come from the whole dose curve; as a rule, active = well fitted inhibition curve with a large enough effect; inconclusive = small, poorly fitted or top-dose-only effect, or another doubt; inactive = no such curve, though single readings can be large or run the other way. % is set by controls: 0 for no effect and ±100 for the full control effect.

SMILES	MARV entry inh	Pf growth 48h	LASV entry inh	HCMV inh	Pf growth 96h	HCV inh
CCN(CC)c1ncn(Cc2c(Cl)cccc2Cl)c2ncnc1-2	1%[46.1 µM]	u	u	-8	u	u
Cc1ccc2c(=O)cc(C(=O)Nc3ccc(S(=O)(=O)Nc4nc(C)cc(C)n4)cc3)oc2c1	9%[46.1 µM]	x	21%[46.1 µM]	11	x	x
O=C(/C=C/c1cn(-c2ccccc2)nc1-c1cccnc1)c1ccco1	u	u	10µM*	-99*	3%	u
COCCCn1c(=N)c(C(=O)NCC2CCCO2)cc2c(=O)n3cc(C)ccc3nc21 (centres undefined)	-7%[46.1 µM]	x	5%[46.1 µM]	-3	x	x
COc1ccc(C2=CN(Cc3ccccc3)C(c3ccccc3)CC2=O)cc1 (centres undefined)	x	x	x	57	x	u
COC(=O)c1c(C)[nH]c(C(=O)/C=C/c2ccc(C)cc2)c1C	x	u	x	-90*	191%	-25%
CC1(C(=O)NS(=O)(=O)c2ccccc2)CCN1C(=O)CC(c1ccccc1)c1ccccc1 (centres undefined)	x	x	x	-13	x	x
COC(=O)C1=C(c2c(C)noc2C)C[C@@H]2CC[C@H]1N2C(=O)N1CCc2cc(OC)c(OC)cc2C1	x	15µM*	x	x	u	21%
COc1ccc(NC(=O)CN(C)C(=O)c2cc(C)on2)cc1	10%[46.1 µM]	8%	11%	13	21%	4%
CCC(=O)NCC(c1ccc2c(c1)OCO2)N1CCN(c2ccccc2)CC1 (centres undefined)	x	x	-11%[46.1 µM]	30	x	x
COCCOC(=O)c1c(N)n(CCCN2CCOCC2)c2nc3ccccc3nc12	6%	u	14%	-4	0%	5%
CCCc1cnc(NCCNCC(O)COc2ccc(Cl)c(Cl)c2)nc1 (centres undefined)	u	u	-28%	-98*	12µM*	u
CCN(CC)C(=O)Cn1c(SCC(=O)Nc2ccc(F)cc2)nc2ccccc21	x	x	-16%[46.1 µM]	-5	x	x
C=CC[C@@H]1C=C[C@@H](O/N=C\C[C@@H]2C=C[C@H](OC(C)=O)[C@H](COC(C)=O)O2)[C@@H](CO)O1	4%[14.2 µM]	x	x	x	x	x
Cn1c(=O)c2c(nc(CN3CCN(Cc4ccccc4)CC3)n2Cc2ccc(F)cc2)n(C)c1=O	x	7.4µM*	x	-7	u	-2%
O=S(=O)(NCC(c1cccnc1)N1CCN(c2ccccc2)CC1)c1cc(F)ccc1F (centres undefined)	4%	10µM*	-24%	20	2%	6%
O=[N+]([O-])c1ccc(N2CCOCC2)c2c1no[n+]2[O-]	x	x	x	-101*	x	x
CCOC(=O)c1cccc(NC(=O)c2cc(C)nc3c2c(C)nn3-c2ccc(C)cc2)c1	x	x	0%[46.1 µM]	-2	x	x
CCN(CC)C(=O)[C@H]1C[C@H](CC(=O)NCCCN(C)C)C(=O)N2CCc3c([nH]c4ccc(Cl)cc34)[C@]12C	x	x	x	-26	x	u
COc1ccc(OC)c(NC(=O)CSc2nc3ccccc3cc2Cc2ccccc2)c1	u	u	-14%	6	6.6µM*	u
Cc1cc([N+](=O)[O-])ccc1NCc1ccccc1	-25%	37%	u	x	154%	-16%
COc1cccc(-c2nc(C(N)=O)c3c(n2)n(-c2ccc4c(c2)OCO4)c(=O)n3C)c1OC	x	x	u	11	x	x
O=C(Nc1ccc(Oc2cccnc2)cc1)c1ccccc1F	u	-13%	24%	-86*	88%	u
Fc1ccc(-c2noc3ncnc(NCCc4ccccc4)c23)cc1	x	x	2%[46.1 µM]	u	x	x
COc1ccc(C(c2nnnn2Cc2ccc(F)cc2)N2CCN(c3ccccc3)CC2)cc1 (centres undefined)	u	12µM*	u	21	u	-11%
SMILES	MARV entry inh	Pf growth 48h	LASV entry inh	HCMV inh	Pf growth 96h	HCV inh
C=CCN=C1SC(C)C(=O)N1S(=O)(=O)c1ccccc1 (centres undefined)	-5%	6%	3%	14	7.4µM*	u
Oc1ccccc1N=Cc1c(O)ccc2ccccc12	-13%[46.1 µM]	u	-5%[46.1 µM]	-70*	10µM*	-7%
COc1ccc(CCN2C(=O)c3cccc4c(C(=O)N5CCCCC5)ccc(c34)C2=O)cc1OC	u	u	u	-65*	8.3µM*	-23%
COc1ccc(CC(C)Nc2cccc(SC)c2)cc1 (centres undefined)	x	-2%	x	43	8.3µM*	2%
CCOc1ccc(-n2c(-c3ccccc3)c[n+]3c2CCCCC3)cc1	x	u	x	-100*	u	u
O=C1/C(=C/c2ccccc2[N+](=O)[O-])COc2ccccc21	x	u	x	-100*	u	u
COc1ccc(-c2cc(C(F)(F)F)nc(NCc3cccs3)n2)cc1	-28%	u	u	20	u	u
Cc1ccc(N)c(C)c1	x	1%	x	-21	u	-24%
CN(C)S(=O)(=O)c1cccc(-c2csc(N/N=C/c3ccco3)n2)c1	-26%[46.1 µM]	u	-6%	-37	-6%	u
C[N+](C)(C)CCCCCC[N+](C)(C)C	u	5%	-6%	-1	-13%	-3%
COc1cc(C)cc2oc(=O)c(CC(=O)NCCc3ccc(Cl)cc3)c(C)c12	4%[46.1 µM]	x	7%[46.1 µM]	8	x	x
CCCCC1C(=O)N(c2ccccc2)N(c2ccccc2)C1=O	u	u	2%	u	3.3µM*	-1%[8.37 µM]
CC(C)CC#Cc1ccc2c(c1)O[C@H](CN(C)C(=O)Nc1ccccc1)[C@@H](C)CN([C@H](C)CO)S2(=O)=O	x	x	x	4	x	x
COC(=O)C1=C(c2ccc(Cl)c(C(F)(F)F)c2)C[C@@H]2CC[C@H]1N2C(=O)NCC1CC1	x	12µM*	x	-23	6.6µM*	u
Cc1ccc2oc(C(Cl)(Cl)Cl)cc(=O)c2c1	12µM*	3.3µM*	-27%	-89*	1.9µM*	u
COc1ccc(C2=NOC(Cn3nc(C(=O)NCc4ccco4)cc3-c3ccccc3)C2)cc1 (centres undefined)	x	13µM*	x	-17	10µM*	u
Cc1ccc(Cl)cc1N1CCN(C(=O)C2CCCN(S(=O)(=O)c3cnc[nH]3)C2)CC1 (centres undefined)	u	u	-23%	-2	u	10%
CCCC(C)C1(CC)C(=O)NC(=Nc2ccccc2OC)NC1=O (centres undefined)	-3%	-2%	-10%	4	10µM*	-2%
O=C(Cn1c(=O)n(-c2cccc(Cl)c2)c(=O)c2sc3ccccc3c21)N1CCCC1	-3%[46.1 µM]	x	-19%[46.1 µM]	-81*	x	x

Bioassay records deposited in PubChem BioAssay by National Center for Advancing Translational Sciences (NCATS).
